# Inconclusive results are not listed. The source made the active and inactive calls. Rule for the calls, unless noted: active = hit-call score of the fitted dose curve at least 0.9, where 1 is the maximum; inactive = score below 0.9.
# Tests used:
# [1] = UKN5_HCS_SBAD2_cell_viability: Viability Assessment in the University of Konstanz (UKN) Leist Lab Neurite Outgrowth Assay in human iPSC-derived immature Dorsal Root Ganglia Neurons (UKN5) (AID 2284056)
# Outline: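 iPSC-derived immature peripheral neurons (SBAD2) seeded on Matrigel with CHIR99021, SU5402 and DAPT, dosed 1 h later for 24 h. Viability from Hoechst H-33342 and calcein-AM live staining, high-content imaging; bidirectional fit versus DMSO.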
# [2] = UKN5_HCS_SBAD2_neurite_outgrowth: University of Konstanz (UKN) Leist Lab Neurite Outgrowth Assay in human iPSC-derived immature Dorsal Root Ganglia Neurons (UKN5) (AID 2284070); conditions: actives raise or lower the signal
# Outline: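 Thaw, seed on Matrigel (100.000 cells/cm2), dose 1 h later; at 23 h live-stain with H-33342 and calcein-AM for 60 min; image at 24 h. Neurite area fitted bidirectionally vs DMSO.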
# [3] = UKN2_HCS_IMR90_neural_migration: University of Konstanz (UKN) Leist Lab Neural Crest Cell Migration Assay in human induced IMR90 Pluripotent Stem Cells (UKN2) (AID 2284204); conditions: actives raise or lower the signal
# Outline: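 High-content imaging of calcein-AM and Hoechst stained cells quantifies migration into a stopper-defined gap after 24 h compound exposure. Neural crest cells from IMR90 iPSC migrated 24 h in EGF/FGF N2-S medium before dosing; DMSO baseline.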
# [4] = IUF_NPC1b_proliferation_BrdU_72hr: Leibniz Research Institute for Environmental Medicine (IUF) 72-hour Neural Progenitor Cell Bromodeoxyuridine (BrdU) Proliferation Assay (NPC1b) (AID 2284207)
# Outline: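 Human fetal cortex-derived (GW 16-19) neural progenitor spheres, 0.25-0.35 mm, one per well in EGF/FGF proliferation medium, exposed to compound for 72 h at 37C, pH 7.2-7.6. BrdU incorporation over the final 16 h read by luminescence ELISA, relative to DMSO.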
# [5] = IUF_NPC1a_proliferation_area_72hr: Leibniz Research Institute for Environmental Medicine (IUF) 72-hour Neural Progenitor Cell Proliferation Area Assay (NPC1a) (AID 2284208)
# Outline: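 Measured in 3D suspension: each well held one primary hNPC sphere grown with EGF and FGF at pH 7.2-7.6. Compound stayed on for 72 h, then area was imaged; spheres lacking growth factors defined reduced proliferation.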
# [6] = IUF_NPC1_viability_72hr: Viability Assessment at 72 hours in the Leibniz Research Institute for Environmental Medicine (IUF) Neural Progenitor Cell Proliferation Assay (NPC1) (AID 2284209)
# Outline: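 Spheres of primary human neural progenitors were plated singly in proliferation medium and treated for 72 h. Mitochondrial reduction of resazurin was then measured by fluorescence and analysed against DMSO controls.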
# [7] = UKN2_HCS_IMR90_cell_viability: Viability Assessment in the University of Konstanz (UKN) Leist Lab Neural Crest Cell Migration Assay in human induced IMR90 Pluripotent Stem Cells (UKN2) (AID 2284233);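 note: cells exposed to compound for 24 h after a 24 h migration phase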
# Outline: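 After calcein-AM/Hoechst staining, viability is quantified by high-content fluorescence imaging, relative to DMSO, in iPSC (IMR90)-derived neural crest cells. Exposure lasts 24 h, starting after a 24 h migration period on PLO/laminin/fibronectin coating.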
# [8] = IUF_NPC2c_oligodendrocyte_migration_120hr: Leibniz Research Institute for Environmental Medicine (IUF) 120-hour Neural Progenitor Cell Migration Assay for Oligodendrocyte Migration (NPC2c) (AID 2284297);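 note: O4-positive oligodendrocyte migration distance divided by radial glia migration distance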
# Outline: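 Using fetal brain neural progenitor spheres differentiating in N2 medium at 37C, compounds were present for 120 h. Oligodendrocyte migration distance, normalized to radial glia migration, was measured from imaged O4 staining.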
# [9] = IUF_NPC2a_radial_glia_migration_120hr: Leibniz Research Institute for Environmental Medicine (IUF) 120-hour Neural Progenitor Cell Migration Assay for Radial Glia Migration (NPC2a) (AID 2284298)
# Outline: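 Exposure of 0.3 mm primary hNPC spheres runs day 0 to 120 h with a half-volume medium change at day 3. Fixed cells get Hoechst staining; high-content analysis of nuclear positions yields radial glia migration distance per well, compared against DMSO controls.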
# [10] = IUF_NPC2a_radial_glia_migration_72hr: Leibniz Research Institute for Environmental Medicine (IUF) 72-hour Neural Progenitor Cell Migration Assay for Radial Glia Migration (NPC2a) (AID 2284299)
# Outline: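 Single 0.3 mm neurospheres were plated per well in N2 differentiation medium and exposed from the start of differentiation. After 72 hours, brightfield images were taken and radial glia migration from the sphere core edge was measured manually in four directions, averaged per well.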
# [11] = IUF_NPC2b_neuronal_migration_120hr: Leibniz Research Institute for Environmental Medicine (IUF) 120-hour Neural Progenitor Cell Migration Assay for Neuron Migration (NPC2b) (AID 2284300)
# Outline: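 Fetal human NPC spheres migrate on PDL/laminin during 120 h compound treatment; neuronal migration distance, glia-normalized, scored versus DMSO control.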
# [12] = IUF_NPC3_neuronal_differentiation_120hr: Leibniz Research Institute for Environmental Medicine (IUF) 120-hour Neuronal Differentiation Assay (NPC3) (AID 2284301)
# Outline: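 Value is percent TUBB3-positive neurons among Hoechst-stained nuclei in the migration area, scored by trained CNN after 120 h differentiation. Primary hNPC spheres on poly-D-lysine/laminin, N2 medium, continuous dosing from day 0, half-refeed day 3; DMSO reference.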
# [13] = IUF_NPC4_neurite_length_120hr: Leibniz Research Institute for Environmental Medicine (IUF) 120-hour Neuronal Morphology Assay for Neurite Length (NPC4) (AID 2284302)
# Outline: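 Neurite length, the mean in um across TUBB3-stained neurons, is derived by skeletonization of high-content images after 120 h differentiation. Compound exposure, 7 concentrations plus solvent control, ran from plating of hNPC spheres on poly-D-lysine/laminin, with medium half-replaced on day 3.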
# [14] = IUF_NPC5_oligodendrocyte_differentiation_120hr: Leibniz Research Institute for Environmental Medicine (IUF) 120-hour Oligodendrocyte Differentiation Assay (NPC5) (AID 2284304; active = hit-call score of the fitted dose curve at least 0.9, where 1 is the maximum;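 note: primary human fetal neural progenitor spheres plated to migrate and differentiate; share of O4-positive cells among Hoechst nuclei found by CNN image analysis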)
# Outline: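 After plating on poly-D-lysine/laminin, fetal-derived hNPC spheres differentiated for 120 h at 37C in compound-containing N2 medium, refreshed by half on day 3. O4 immunostaining over Hoechst nuclei in the migration zone gave oligodendrocyte percentage relative to DMSO.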
# [15] = IUF_NPC4_neurite_area_120hr: Leibniz Research Institute for Environmental Medicine (IUF) 120-hour Neuronal Morphology Assay for Neurite Area (NPC4) (AID 2284305; active = hit-call score of the fitted dose curve at least 0.9, where 1 is the maximum)
# Outline: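 Neurite area (pixels, nuclei excluded) of TUBB3-positive neurons from hNPC spheres differentiating 5 days under continuous exposure at 37 C, 5% CO2. High-content imaging; loss of signal versus DMSO control across 7 concentrations.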
# [16] = IUF_NPC2-5_cytotoxicity_72hr: Cytotoxicity Assessment at 72 hours in the Leibniz Research Institute for Environmental Medicine (IUF) Neural Progenitor Cell Migration and Differentiation Assay for Cytotoxicity (NPC2-5) (AID 2284306; active = hit-call score of the fitted dose curve at least 0.9, where 1 is the maximum;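 note: LDH release into supernatant measured by resorufin fluorescence marking membrane damage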)
# Outline: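 Membrane-integrity cytotoxicity at 72 h, read as LDH-driven resorufin fluorescence in supernatant. hNPC spheres from fetal cortex differentiate on coated plates in N2 medium, 37C, 5% CO2; seven serial compound concentrations plus solvent control (DMSO ≤0.1%).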
# [17] = IUF_NPC2-5_cytotoxicity_120hr: Cytotoxicity Assessment at 120 hours in the Leibniz Research Institute for Environmental Medicine (IUF) Neural Progenitor Cell Migration and Differentiation Assay (NPC2-5) (AID 2284307; active = hit-call score of the fitted dose curve at least 0.9, where 1 is the maximum)
# Outline: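 Membrane-integrity loss is quantified by LDH in supernatant after five days of exposure of migrating, differentiating human fetal NPC spheres; seven serially diluted concentrations are tested with DMSO kept at or below 0.1%.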
# [18] = IUF_NPC2-5_cell_number_120hr: Cell Number Assessment at 120 hours in the Leibniz Research Institute for Environmental Medicine (IUF) Neural Progenitor Cell Migration and Differentiation Assay (NPC2-5) (AID 2284308);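 note: count of Hoechst-stained nuclei in migration zone around plated human neural progenitor spheres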
# Outline: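 Seven-point serial dilutions plus solvent control were applied to plated 0.3 mm hNPC spheres at differentiation start, with medium half-replaced at day 3. Nuclei positive for Hoechst in the migration zone were enumerated at 120 h.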
# [19] = IUF_NPC2-5_viability_120hr: Viability Assessment at 120 hours in the Leibniz Research Institute for Environmental Medicine (IUF) Neural Progenitor Cell Migration and Differentiation Assay (NPC2-5) (AID 2284312)
# Outline: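 Alamar blue resorufin fluorescence read after 5 days of differentiation, with compound present from day 0 and replenished at day 3. Primary hNPC spheres on laminin-coated plates, 37C; seven concentrations plus solvent control, fitted against DMSO.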
# [20] = IUF_NPC1_cytotoxicity_72hr: Cytotoxicity Assessment at 72 hours in the Leibniz Research Institute for Environmental Medicine (IUF) Neural Progenitor Cell Proliferation Assay (NPC1) (AID 2284332; active = hit-call score of the fitted dose curve at least 0.9, where 1 is the maximum;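 note: rising LDH signal means more cytotoxicity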)
# Outline: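 Membrane-integrity loss is scored from LDH released into the medium, detected as resorufin fluorescence, with activity fitted upward relative to baseline. Test material stays on human fetal-derived progenitor spheres for 72 h.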
smiles,measurement,setting,value
CC(C)CC(C)c1sccc1NC(=O)c1cn(C)nc1C(F)(F)F (stereo not given),outcome,[1],inactive
same,outcome,[2],inactive
same,AC50,[3],65.6 µM (active)
same,outcome,[4],inactive
same,outcome,[5],inactive
same,outcome,[6],inactive
same,AC50,[7],77.1 µM (active)
same,outcome,[8],inactive
same,AC50,[9],10 µM (active)
same,outcome,[10],inactive
same,outcome,[11],inactive
same,outcome,[12],inactive
same,outcome,[13],inactive
same,AC50,[14],5.68 µM (active)
same,outcome,[15],inactive
same,outcome,[16],inactive
same,outcome,[17],inactive
same,outcome,[18],inactive
same,outcome,[19],inactive
same,outcome,[20],inactive

# — PubChem BioAssay (EPA / NIEHS)
